Laboratory results: PubChem BioAssay
Active and inactive are the calls of the source.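 Rule for the calls: active = primary screen hit whose fluorescence ratio, in both repeats, exceeds the weak agonist control mean by 3 SD; inactive = the rest.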

tested on: TRPC4 (transient receptor potential cation channel C4 beta), mouse; test: potentiation of DAMGO EC20 TRPC4 response – cell-based, second round, Fluo-4, HEK293 TRPC4beta/mu-opioid, 1 µM, confirmation (AID 2554); details: DAMGO EC20, Fluo-4 calcium flux, at 1 µM; active compounds read high

SMILES	outcome	potentiation
CCCCN(CC)CCNC(=O)Cn1cc2c(n1)-c1c(oc(C(=O)N3CCCC3)c1C)CC2	inactive	–
Cc1ccc(NC(=S)NC2CC3CCC(C2)N3Cc2ccco2)c(C)c1 (centres undefined)	inactive	–
COc1ccc(N2CCN(Cc3nc4ccccc4n3C)CC2)cc1	inactive	–
CCC(=O)NC(C)C(c1cccs1)N1CCN(c2ccccc2)CC1 (centres undefined)	inactive	–
CC(=O)n1cc([C@H]2C=C(C(=O)NCc3ccccc3)O[C@@H](OCc3ccc(CO)cc3)C2)c2ccccc21	inactive	–
CCN1CCCC1CNC(=O)c1cc2c(OC)cccc2[nH]1 (centres undefined)	inactive	–
COc1ccc(F)cc1CN1CCN(C(=O)CCC(=O)Nc2nnc(C(C)C)s2)CC1	inactive	–
CN(CCOc1ccc(Br)cc1)CC(O)c1ccccc1 (centres undefined)	inactive	–
CCN1CCN(c2c(Cl)cccc2NC(=O)c2ccc([N+](=O)[O-])cc2)CC1	inactive	–
CCn1c(=O)c(C(=O)NNC(=O)c2ccccc2F)c(O)c2ccccc21	inactive	–
CN1C(CC(=O)Nc2ccc(Br)cc2)c2ccccc2CC1(C)C (centres undefined)	inactive	–
COc1ccc(C(CNCC(O)COc2c(C)ccc(C)c2C)N(C)C)cc1 (centres undefined)	inactive	–
COc1ccc(C(CNC(=O)C(Cc2ccccc2)NC(N)=O)N(C)C)cc1 (centres undefined)	inactive	–
CCCN(CCC)CCNC(=O)CCC(=O)Nc1ccc2nc(N3CCOCC3)cc(C)c2c1	inactive	–
Fc1ccc(NC(=S)NCCc2ccccn2)cc1	inactive	–
Cc1noc(C)c1CCC(=O)NC1CCCN(Cc2ccc(CC(C)C)cc2)C1 (centres undefined)	inactive	–
COc1ccc(C(CCNCc2ccc(N(C)C)cc2)c2ccccc2)cc1 (centres undefined)	inactive	–
COc1ccc(-c2nn(-c3ccccc3C)cc2CNCc2cccnc2)cc1F	inactive	–
CN(C)C(CNC(=O)c1cccc(S(=O)(=O)N(C)C)c1)c1ccccc1 (centres undefined)	inactive	–
Nc1c(C(=O)c2ccccc2)sc2nsc(SCCN3CCCC3)c12	inactive	–

SMILES	outcome	potentiation
CC1CC(C)CN(CCCNC(=O)c2ccc3c(c2)N(Cc2ccccc2)C(=O)c2ccccc2S3=O)C1 (centres undefined)	inactive	–
CN(C)c1ccc(C(CNC(=O)Cc2cccc3ccccc23)N(C)C)cc1 (centres undefined)	inactive	–
Cc1csc2c(N3CCN(C(=S)Nc4ccc(C(F)(F)F)cc4)CC3)ncnc12	inactive	–
O=S(=O)(NCCc1csc(-c2ccccc2)n1)c1cccnc1	inactive	–
COc1ccc(-c2nc(CSCC(=O)NC3CCN(Cc4ccccc4)CC3)c(C)o2)cc1OC	inactive	–
NC(N)=NN=C1CCCCCCCCCCC1	inactive	–
CCn1c(CN2CCN(Cc3ccc(C)cc3)C(CCO)C2)nc2ccccc21 (centres undefined)	inactive	–
COc1ccc(C(CNc2nc(-c3cccnc3)nc3ccccc23)N(C)C)cc1 (centres undefined)	inactive	–
Cc1ccc(Cn2c(SCCN3CCCCC3)nc3c2c(=O)n(C)c(=O)n3C)cc1	–	8% (active)
COc1ccc(C(CNC(=O)CCOc2ccccc2)N(C)C)cc1 (centres undefined)	inactive	–
CCOC(=O)C1(CCOc2ccccc2)CCN(Cc2cc(OC)ccc2OC)CC1	inactive	–
Cc1cccc(NC(=S)NCC(c2ccccc2)N(C)C)c1 (centres undefined)	inactive	–
CC(C)n1cnc2c(N(C)c3ccccc3)nc(N(CCN(C)C)Cc3ccccc3)nc21	inactive	–
CC(CN1CCCC(C(N)=O)C1)c1ccccc1 (centres undefined)	inactive	–
O=c1c(Cc2ccc(F)cc2)c(O)ccn1CCc1cnc[nH]1	inactive	–
Cc1c(Cl)cccc1NC(=S)NCC(c1cccnc1)N(C)C (centres undefined)	inactive	–
COc1ccc(C(CNC(=O)c2ccc3c(c2)OCCO3)N(C)C)cc1 (centres undefined)	inactive	–
O=C(NC1CCCN(Cc2ccc(Cl)cc2)C1)C1CCC1 (centres undefined)	inactive	–
CN(C)c1ccc(-c2sc(Nc3ccccc3)n[n+]2-c2ccc(F)cc2)cc1	inactive	–
